Where a name gives a salt, the structure may show the parent alone.
test system: PBMC-derived induced microglia-like cells (piMGLC); assay: synaptosome phagocytic index relative to DMSO control (fraction of DMSO); higher = more phagocytosis; settings: concentration: 10 uM (2 uM for compounds listed in Table S2); pretreatment time: 24 h; assay time: 3 h

SMILES | synaptosome phagocytic index
CCc1cc(C(N)=S)ccn1 [Ethionamide] | 0.996
Cc1cccc(C)c1OCC(=O)N[C@@H](Cc1ccccc1)[C@@H](O)C[C@H](Cc1ccccc1)NC(=O)[C@H](C(C)C)N1CCCNC1=O [Lopinavir] | 0.253
CCC(=N\O)/C(C)=C/c1ccc(F)cc1 | 0.93
C#CCNS(=O)(=O)c1ccc(CCN(Cc2cc(Cl)ccc2OCCC)C(=O)Cc2ccsc2)cc1 | 0.54
CN1C(=O)OC(C)(C)C1=O [Trimethadione] | 0.751
Cc1ccc(S(=O)(=O)/C=C/C#N)cc1 | 0.903
CCc1cccc2c3c([nH]c12)C(CC)(CC(=O)O)OCC3 (stereo not given) [Etodolac] | 1.01
Cc1ccc(C(=O)NCCCCCC(=O)Nc2ccccc2N)cc1 | 0.694
CN1C(C(=O)Nc2ccccn2)=C(O)c2ccccc2S1(=O)=O [Piroxicam] | 0.661
CCCN(CCc1cccs1)[C@H]1CCc2c(O)cccc2C1 [Rotigotine] | 0.995
CN(C)CCC=C1c2ccccc2C=Cc2ccccc21 [Cyclobenzaprine_(hydrochloride)] | 0.59
C.CN(C)C(=O)c1cc2cnc(Nc3ccc(N4CCNCC4)cn3)nc2n1C1CCCC1 [Ribociclib_succinate_hydrate] | 0.195
NC(=O)c1cn(Cc2c(F)cccc2F)nn1 [Rufinamide] | 0.654
COc1cc(C(=O)NCc2ccc(OCCN(C)C)cc2)cc(OC)c1OC [Trimethobenzamide_hydrochloride] | 1.24
O=C(O)Cc1ccccc1Nc1c(Cl)cccc1Cl [Diclofenac] | 1.01

Reference: the supplement of paper PMC12339681
